Measurements as given in PubChem BioAssay.
For part of these data: Entries with a potency or affinity are not part of this list. The source made the active and inactive calls. How the calls were made is not given here.

molecular target: Plasmodium falciparum protein kinase 6 (PK6, PF3D7_1337100) (UniProt Q8IDW1); assay: PfPK6 kinase inhibitors, biochemical, TCAMS library (AID 1159586); details: recombinant PfPK6, Kinase-Glo ATP depletion luminescence
Sequence (Q8IDW1 1-305): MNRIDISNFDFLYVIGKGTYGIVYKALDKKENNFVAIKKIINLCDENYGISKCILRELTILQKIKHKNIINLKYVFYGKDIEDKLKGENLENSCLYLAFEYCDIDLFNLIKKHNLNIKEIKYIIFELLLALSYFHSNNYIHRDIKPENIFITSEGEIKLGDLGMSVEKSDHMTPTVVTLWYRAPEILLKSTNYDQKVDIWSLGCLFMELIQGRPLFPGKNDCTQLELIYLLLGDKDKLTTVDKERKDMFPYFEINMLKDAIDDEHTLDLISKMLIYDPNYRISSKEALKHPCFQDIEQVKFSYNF

outcome, inactive:
CC(C)CCNc1nc(NCCc2ccccc2)c2cc(O)ccc2n1
COc1cccc(CCc2nc3c(N4CCC(Cc5ccccc5)CC4)cccc3n2CC2CNCCO2)c1 (stereo unspecified)
O=C(OCC1CCN(Cc2ccccc2)C1)c1ccc(Cl)cc1 (stereo unspecified)
Oc1ccc(CCNc2nc(NCCCOc3cc(CN4CCCCC4)ccc3F)nc(N3CCNCC3)n2)cc1
Cc1noc(C)c1-c1cccc(CNCc2cccc(-c3cccc(-c4nc5ccc(C(F)(F)F)cc5[nH]4)c3)c2)c1
CC1CCCN1Cc1cccc(-c2ccc(C(=O)NCCOc3ccccc3)s2)c1 (stereo unspecified)
COc1cc(C(=O)NCCCN2CCN(c3cccc(Cl)c3)CC2)ccc1-c1cc2cc(Cl)c(Cl)cc2[nH]1
CCn1c(SCC(=O)Nc2cc(C(F)(F)F)ccc2Cl)nc2ccccc2c1=O
COc1ccc2nccc([C@@H](O)CN3CCC(NC(=O)Cc4cccc5c(Br)cccc45)CC3)c2c1
CC(CN(C)C)C(=O)Nc1cccc(-c2cccc(-c3nc4ccccc4[nH]3)c2)c1 (stereo unspecified)
Fc1cccc(COc2ccc(Nc3ncnc4sc(C#C[C@H]5CC[C@H](CNCC(F)(F)F)N5)cc34)cc2Cl)c1
COc1cccc2c(NN=Cc3cccc(F)c3)ccnc12
CN1CCN(Cc2cc(NC(=O)c3ccc(-c4ccc(Cl)cc4Cl)cc3)ccc2-c2ccccc2)CC1
CCCCCCN(CCCCCC)CC(O)c1cc(-c2ccc(Cl)cc2)nc2c(C)cc(C)cc12 (stereo unspecified)
Cc1cc(N)c2cc(NC(=O)c3cc(C(F)(F)F)cc(C(F)(F)F)c3)ccc2n1
O=C(Nc1ccc(Cl)cc1)c1ccc(S(=O)(=O)NCC2CCN(CC3CCCCC3)CC2)cc1
COc1cccc(NC(=O)CSc2nc(-c3ccccc3Cl)ns2)c1
CC(C)c1ccc(S(=O)(=O)Nc2cccc(CCN3CCC(N4CCCCC4)CC3)c2)cc1
Cn1cnc2c(SCc3ccccc3OCc3ccccc3)ncnc21
O=C(Nc1ccc(N2CCNCC2)nc1)c1oc(-c2ccccc2)nc1C(F)(F)F
CC(=O)Nc1nc(C(=O)Nc2ccc(-c3cccc(-c4nc5ccccc5[nH]4)c3)cc2)cs1
Cc1ccc(S(=O)(=O)NC2CCN(CCNC(=O)Nc3cc(C)nc4ccccc34)C2)cc1 (stereo unspecified)
O=C(Nc1ccc(-c2csc(-c3nc4ccccc4[nH]3)c2)cc1)Nc1ccsc1
O=C(NC1CCCCCC1)C1CCCN(C(=O)c2ccc(O)c(-c3ccc(Cl)c(Cl)c3)c2)C1 (stereo unspecified)
CCCNC(=O)CN1CN(c2ccccc2)C2(CCN(C(=O)c3ccc(C(C)(C)C)cc3)CC2)C1=O
N#Cc1ccc2[nH]cc(CN3CCC4(CC3)CN(CCNCc3ccccc3)C(=O)O4)c2c1

molecular target: Protein kinase 7 (PK7), Plasmodium falciparum 3D7 (PF3D7_0213400) (UniProt Q7YTF7); assay: inhibition of Plasmodium PK7 catalytic activity – biochemical, TCAMS antimalarial set, Kinase-Glo luminescence (AID 1159587); details: recombinant PfPK7, Kinase-Glo ATP depletion luminescence
Sequence (Q7YTF7 1-343): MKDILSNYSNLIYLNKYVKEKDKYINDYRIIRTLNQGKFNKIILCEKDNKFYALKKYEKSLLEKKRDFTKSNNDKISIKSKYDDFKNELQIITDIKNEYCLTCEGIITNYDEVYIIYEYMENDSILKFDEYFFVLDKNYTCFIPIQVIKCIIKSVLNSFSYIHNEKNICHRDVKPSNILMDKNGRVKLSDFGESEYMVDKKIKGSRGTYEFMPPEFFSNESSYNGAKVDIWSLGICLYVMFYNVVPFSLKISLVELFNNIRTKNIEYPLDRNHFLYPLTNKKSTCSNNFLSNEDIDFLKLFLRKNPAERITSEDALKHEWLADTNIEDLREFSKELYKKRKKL

outcome, inactive:
N#Cc1ccc(N2CCN(Cc3ccc(-c4cccc(-c5nc6ccccc6[nH]5)c4)cc3)CC2)nc1
COc1ccc(CNCc2ccc(-c3cccc(-c4nc5ccc(F)cc5[nH]4)c3)cc2)cc1
FC(F)(F)c1ccc2nc(-c3ccc(-c4ccc(CNCCN5CCNCC5)cc4)cc3)[nH]c2c1
Nc1ncc(-c2ccc3[nH]ccc3c2)c2ccc(-c3ccncc3)cc12
Cc1cc(N)c2cc(NC(=O)c3cc4ccccc4s3)ccc2n1
O=C(N[C@@H](Cc1ccccc1)C(=O)O)c1cc(-c2ccc(F)cc2)no1 (tested in a mixture with another compound)
CCCCC(CC)CN1C(=O)C(c2ccccc2)(c2ccccc2)N=C1N (stereo unspecified)
O=C(Nc1ccccc1)N(Cc1cccc(-c2ccc(CNCCc3ccccc3)cc2)c1)C1CCN(Cc2ccccc2)CC1
CCNc1cc(C(=O)N[C@@H](Cc2ccccc2)[C@H](O)CNC(C)(C)CCCC(C)C)cc(N2CCCCS2(=O)=O)c1
COc1cc(C)nc2ccc(NC(=O)Nc3ccc4nc(C)cc(OC)c4c3)cc12
COc1ccc(CNC(=O)C2Cc3ccccc3CN2Cc2ccc3ccccc3c2)cc1 (stereo unspecified)
O=C(/C=C/c1ccc2ccccc2c1)NCCCCCN1CCC(c2c[nH]c3ccccc23)CC1
O=C(N[C@@H](Cc1ccccc1)C(=O)NC1CCCc2ccccc21)c1ccc(O)c(-c2ccc(Cl)c(Cl)c2)c1 (stereo partly specified)
COc1cc(Nc2nc(N)n(C(=O)c3ccc4c(c3)OCO4)n2)cc(OC)c1OC
CC(C)CCNc1nc(NCCc2ccccc2)c2cc(O)ccc2n1
COc1cccc(CCc2nc3c(N4CCC(Cc5ccccc5)CC4)cccc3n2CC2CNCCO2)c1 (stereo unspecified)
O=C(OCC1CCN(Cc2ccccc2)C1)c1ccc(Cl)cc1 (stereo unspecified)
Oc1ccc(CCNc2nc(NCCCOc3cc(CN4CCCCC4)ccc3F)nc(N3CCNCC3)n2)cc1
Cc1noc(C)c1-c1cccc(CNCc2cccc(-c3cccc(-c4nc5ccc(C(F)(F)F)cc5[nH]4)c3)c2)c1
CC1CCCN1Cc1cccc(-c2ccc(C(=O)NCCOc3ccccc3)s2)c1 (stereo unspecified)
COc1cc(C(=O)NCCCN2CCN(c3cccc(Cl)c3)CC2)ccc1-c1cc2cc(Cl)c(Cl)cc2[nH]1
CCn1c(SCC(=O)Nc2cc(C(F)(F)F)ccc2Cl)nc2ccccc2c1=O
COc1ccc2nccc([C@@H](O)CN3CCC(NC(=O)Cc4cccc5c(Br)cccc45)CC3)c2c1
CC(CN(C)C)C(=O)Nc1cccc(-c2cccc(-c3nc4ccccc4[nH]3)c2)c1 (stereo unspecified)
Fc1cccc(COc2ccc(Nc3ncnc4sc(C#C[C@H]5CC[C@H](CNCC(F)(F)F)N5)cc34)cc2Cl)c1
COc1cccc2c(NN=Cc3cccc(F)c3)ccnc12
CN1CCN(Cc2cc(NC(=O)c3ccc(-c4ccc(Cl)cc4Cl)cc3)ccc2-c2ccccc2)CC1
CCCCCCN(CCCCCC)CC(O)c1cc(-c2ccc(Cl)cc2)nc2c(C)cc(C)cc12 (stereo unspecified)
Cc1cc(N)c2cc(NC(=O)c3cc(C(F)(F)F)cc(C(F)(F)F)c3)ccc2n1
O=C(Nc1ccc(Cl)cc1)c1ccc(S(=O)(=O)NCC2CCN(CC3CCCCC3)CC2)cc1
COc1cccc(NC(=O)CSc2nc(-c3ccccc3Cl)ns2)c1
CC(C)c1ccc(S(=O)(=O)Nc2cccc(CCN3CCC(N4CCCCC4)CC3)c2)cc1
Cn1cnc2c(SCc3ccccc3OCc3ccccc3)ncnc21
O=C(Nc1ccc(N2CCNCC2)nc1)c1oc(-c2ccccc2)nc1C(F)(F)F
CC(=O)Nc1nc(C(=O)Nc2ccc(-c3cccc(-c4nc5ccccc5[nH]4)c3)cc2)cs1
Cc1ccc(S(=O)(=O)NC2CCN(CCNC(=O)Nc3cc(C)nc4ccccc34)C2)cc1 (stereo unspecified)
O=C(Nc1ccc(-c2csc(-c3nc4ccccc4[nH]3)c2)cc1)Nc1ccsc1
O=C(NC1CCCCCC1)C1CCCN(C(=O)c2ccc(O)c(-c3ccc(Cl)c(Cl)c3)c2)C1 (stereo unspecified)
CCCNC(=O)CN1CN(c2ccccc2)C2(CCN(C(=O)c3ccc(C(C)(C)C)cc3)CC2)C1=O
N#Cc1ccc2[nH]cc(CN3CCC4(CC3)CN(CCNCc3ccccc3)C(=O)O4)c2c1
